# Compounds without any hit were thinned out: in the full panel of roughly 83,000, 20% have a hit.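 Values shown are percent growth following 48 h exposure of cells in 96-well plates to a single concentration of compound; below 10 was considered active.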 Values without a mark were called inactive. Active and inactive are the calls of the source.
# Assays:
# Experiment in all cases: NCI-60 one-dose screen, 48 h (100 = growth as untreated, 0 = no growth, -100 = all killed)
# Conditions in all cases: 10 µM unless noted
# NCI-H23 lung = tested on: NCI-H23 lung
# NCI-H226 lung = tested on: NCI-H226 lung
# NCI-H322M lung = tested on: NCI-H322M lung
# HOP-62 NSCLC = tested on: HOP-62 NSCLC
# NCI-H460 lung = tested on: NCI-H460 lung
# HOP-92 NSCLC = tested on: HOP-92 NSCLC
# NCI-H522 lung = tested on: NCI-H522 lung
# A549/ATCC NSCLC = tested on: A549/ATCC NSCLC
# 786-0 renal = tested on: 786-0 renal
# COLO 205 colon = tested on: COLO 205 colon
# DU-145 prostate = tested on: DU-145 prostate
# K-562 leukemia = tested on: K-562 leukemia
# MALME-3M melanoma = tested on: MALME-3M melanoma
# MDA-MB-231 breast = tested on: MDA-MB-231 breast
# RXF 393 renal = tested on: RXF 393 renal
# SF-268 CNS = tested on: SF-268 CNS
# SF-295 CNS = tested on: SF-295 CNS
# SF-539 CNS = tested on: SF-539 CNS
# UACC-257 melanoma = tested on: UACC-257 melanoma
# M14 melanoma = tested on: M14 melanoma
Structure (SMILES),growth (NCI-H23 lung),growth (NCI-H226 lung),growth (NCI-H322M lung),growth (HOP-62 NSCLC),growth (NCI-H460 lung),growth (HOP-92 NSCLC),growth (NCI-H522 lung),growth (A549/ATCC NSCLC),growth (786-0 renal),growth (COLO 205 colon),growth (DU-145 prostate),growth (K-562 leukemia),growth (MALME-3M melanoma),growth (MDA-MB-231 breast),growth (RXF 393 renal),growth (SF-268 CNS),growth (SF-295 CNS),growth (SF-539 CNS),growth (UACC-257 melanoma),growth (M14 melanoma)
Cc1ccc(-c2nc(C#N)c(S(=O)(=O)n3nc(C)cc3N)o2)cc1,90.7%,94.1%,91%,103%,99.7%,72.8%,-15.8% (active),99.4%,78%,-32.3% (active),108%,-17.2% (active),-63.3% (active),88.3%,76.8%,93.5%,109%,96.7%,95.1%,48.8%
Brc1ccc(-c2nn(-c3ccccc3)cc2-c2nn[nH]n2)s1,92.7%,85.7%,96%,82.7%,102%,62.4%,84.1%,93.9%,88.1%,120%,108%,87.2%,103%,87.3%,100%,92.8%,82.6%,91.4%,98%,96.9%
Cc1ccc(Nc2nc(N)nc(N)c2N=O)cc1Cl,71.9%,94.1%,104%,76%,102%,63%,75.4%,98.3%,79.4%,111%,73.7%,69.9%,82.2%,95.6%,91.8%,65.6%,105%,82%,92.2%,88.4%
CC(=O)O[C@H]1C[C@@]2(C)[C@@H](C[C@@H](O)[C@H]3[C@@]4(C)CC[C@H](N5CCCC5)[C@@H](C)[C@@H]4CC[C@@]32C)/C1=C(\CCC=C(C)C)C(=O)O,95.7%,94.6%,101%,100%,101%,83.7%,91.2%,102%,105%,108%,105%,14.8%,95.6%,109%,98.9%,98.9%,96.3%,96.1%,98.1%,92.2%
N/C(=N\c1nc2ccccc2s1)NC(=O)Nc1ccccc1,54.7%,87.8%,74.3%,30%,14.4%,53.2%,-13.2% (active),39%,52.3%,28.3%,58.1%,10.8%,58.1%,31.6%,62.1%,57.5%,39%,26.9%,59%,7.51% (active)
CCN1C(=O)N(CC)C2C1NC(=S)N2/N=C/C=C/c1ccccc1 (stereo not given),21.4%,-10.1% (active),46.1%,29.3%,5.19% (active),27.8%,-2.87% (active),16.9%,25.6%,-30.4% (active),7.35% (active),10.9%,53.7%,18.5%,18.8%,20.8%,3.58% (active),-13.8% (active),55.1%,5.45% (active)
CCN(CC)CCCNC(=O)c1c2c(n3ccccc13)C(=O)c1ncccc1C2=O,-38.7% (active),-34.9% (active),-49% (active),-69% (active),-44.4% (active),-47.1% (active),-79% (active),-65.3% (active),3.22% (active),-95.6% (active),-94.9% (active),-33.7% (active),-93% (active),-0.531% (active),-35.9% (active),-3.91% (active),-22.1% (active),-63% (active),-90.1% (active),-84.1% (active)
N#CC1=C(N)Oc2c(ccc3ccccc23)C1c1cc2ccccc2n2nnnc12 (stereo not given),36.6%,53.6%,34%,24.6%,11.3%,49.2%,12.3%,33.4%,13.4%,48.4%,19.5%,4.13% (active),53.4%,32.9%,11.4%,26.3%,10.7%,-8.31% (active),47.4%,12.7%
Cc1cc(=O)oc2cc(Oc3nc(-c4ccccc4)cn4c(-c5ccccc5)cnc34)ccc12,62.4%,44.6%,86%,68.7%,64%,22.4%,47.1%,56.1%,67.3%,70.5%,68%,61.8%,-9.77% (active),50.4%,28.3%,64.4%,54.2%,54.6%,65.7%,67.7%
COC(CCP(=O)(c1ccccc1)c1ccccc1)(C(=O)c1ccccc1)c1ccccc1 (stereo not given),77.3%,85.7%,72.8%,88%,50%,-8.84% (active),28.9%,48.1%,89.4%,62.4%,111%,9.03% (active),96.3%,73.6%,76.2%,86.1%,32.1%,87.2%,64.3%,63%
CCCCC1=C(Br)C(=O)c2ncccc2C1=O,95%,97.8%,100%,91.3%,105%,46.2%,74.3%,94.8%,93.3%,-6.16% (active),103%,30.2%,101%,77.6%,98.3%,95.5%,106%,94.5%,92.6%,98.2%
Cc1ccc(S(=O)(=O)N(CCC(=O)O)c2ccccc2)cc1,112%,109%,122%,96.2%,112%,102%,109%,104%,94.3%,132%,111%,93.4%,142%,114%,152%,102%,111%,99.1%,102%,107%
CC(C)(C)n1cc(-c2ccnc(NCCNS(=O)(=O)c3ccc(C(F)(F)F)cc3)c2)c(-c2ccccc2)n1,83%,89.4%,99.5%,97.8%,93.8%,3.62% (active),85.9%,78.2%,80.5%,87.3%,99.2%,44.3%,109%,92.1%,87.8%,95.3%,83.7%,82.2%,104%,88.8%
CCCCCCCCOC(=O)c1c(C)[nH]c(/C=C2\N=C(c3ccc[nH]3)C=C2OC)c1C,3.19% (active),9.15% (active),26%,12.7%,10.2%,-12.5% (active),4.04% (active),-10.9% (active),-40.1% (active),-33.7% (active),23.3%,10.8%,-42.9% (active),-5.15% (active),-19.9% (active),24%,-34.7% (active),3.4% (active),-15.2% (active),-56.1% (active)

# — PubChem BioAssay (NCI)
